Results: PubChem BioAssay (NCI)
“And” between values parts separate entries of the source, which are not always exact repeats. Equal entries are not always repeated. The panel holds about 83,000 compounds, 20% with a hit somewhere; the sample as a whole holds those more often.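 Negative percent growth values reflect cell death: -40 means 40% of the cells present at the start died, and -100 means all died.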 The source made the active and inactive calls. The calls were made as follows: active = growth percent below 10; inactive = the rest.

system: MDA-MB-468 breast; experiment: NCI-60 one-dose screen, 48 h (100 = growth as untreated, 0 = no growth, -100 = all killed); conditions: 10 µM unless noted

Row | SMILES | growth
1 | Cc1cccc(/C=C\C(=O)c2ccc(Cl)cc2)c1 | 106% (inactive) and 90.9% (inactive)
2 | COc1ccc2c(OCc3nnc4ccc(-c5ccccc5)nn34)ccnc2c1 | 97.2% [2.5 µM] (inactive)
3 | O=C(Nc1ccc(CN2CCOCC2)c(C(F)(F)F)c1)c1nc2ccc3[nH]ncc3c2c2c1CCCC2 | 97.2% (inactive)
4 | CCCC(=O)Oc1ccc2ccccc2c1 | 94% (inactive)
5 | C=C(C)[C@@H]1CC[C@]2(C(=O)OCCOCCOCC[P+](c3ccccc3)(c3ccccc3)c3ccccc3)CC[C@]3(C)[C@H](CC[C@@H]4[C@@]5(C)CC[C@H](OC(C)=O)C(C)(C)[C@@H]5CC[C@]43C)[C@@H]12 | -76.5% (active)
6 | O=C(c1ccccc1)C(CCc1ccccn1)CCc1ccccn1 | 108% (inactive)
7 | CC(c1ccccc1)N1C(=O)C(C2SC(=S)N(C(C)c3ccccc3)C2=O)SC1=S (stereo not given) | 44.2% (inactive)
8 | COc1ccccc1NC(=O)C1CC(c2ccc(F)cc2)=NO1 (stereo not given) | 99.7% (inactive)
9 | CO[C@H](C(=O)[C@@H](O)[C@@H](C)O)[C@@H]1Cc2cc3cc(O[C@H]4C[C@@H](O[C@H]5C[C@@H](O)[C@H](O)C(C)O5)[C@H](O)C(C)O4)c(C)c(O)c3c(O)c2C(=O)[C@H]1O[C@H]1C[C@@H](O[C@H]2C[C@@H](O[C@H]3C[C@@H](OC)[C@H](O)C(C)O3)[C@@H](O)C(C)O2)C(O)(O)C(C)O1 (stereo not given in full) | -30.2% (active)
10 | CCN(CC)CCCCCNc1cc(OC(=O)c2ccc(Cl)cc2)cc2cccnc12 | 71.6% (inactive)
11 | CCOc1ccc(/C=C/C(=O)c2ccccc2)cc1 | 68.2% (inactive)
12 | OC(c1cc(-c2ccccc2)nc2ccc(Cl)cc12)C1CCCCN1 (stereo not given) | -17.1% (active)
13 | CCOC(C)(c1ccc(Cl)cc1)C1CCNCC1 (stereo not given) | 90.9% (inactive)
14 | O=C(CCc1nnc(SCc2ccccc2)s1)c1nc2ccccc2[nH]1 | 103% (inactive)
15 | O=C1Nc2cc(Cl)ccc2/C1=C\c1ccc(OCc2ccc(Br)cc2F)cc1 | -37.8% (active)
16 | COc1ccc(C(=O)c2sc3nc(-c4cccs4)ccc3c2N)cc1OC | 8.13% (active)
17 | COc1ccccc1N1CCN(C2=C(Cl)C(=O)c3ncccc3C2=O)CC1 | -55.3% (active)
18 | CCc1ccc(C(=O)/C=C/C23c4ccccc4C(c4ccccc42)C2C(=O)NC(=O)C23)cc1 (stereo not given) | -15.9% (active)
19 | c1ccc(-c2nnn(-c3ccccc3)n2)cc1 | 111% (inactive)
20 | N#Cc1c(N)nc(N)nc1Nc1ccc(Br)cc1 | 89.6% (inactive)

Row | SMILES | growth
21 | Cn1cc(-c2noc(C(=O)c3cn(C)c4ncc(Br)cc34)n2)c2ccccc21 | 111% (inactive)
22 | CC(=O)OCCC/C(=C/c1cc2ccccc2c2ccccc12)[N+](=O)[O-] | -69% (active)
23 | Cc1ccc(-c2cc(-c3cccc(Nc4ccnc5cc(Cl)ccc45)c3)nc3nc(N)[nH]c(=O)c23)cc1 | 28% (inactive)
24 | C=CCn1c(SCC(=O)Nc2ccc(C(=O)/C=C/c3cc(OC)c(OC)c(OC)c3)cc2)nnc1-c1cc(-c2ccc(OC)cc2)nc2ccccc12 | 103% (inactive)
25 | Cc1csc(NC(c2ccc(Br)cc2)c2c(C)nc3ccccn23)n1 (stereo not given) | 93.5% (inactive)
26 | Brc1cnc2ccccc2c1 | 113% (inactive)
27 | Cc1ccccc1NC(=O)Cc1csc2[n+]1C(=O)/C(=C/c1ccc([N+](=O)[O-])cc1)S2 | 116% (inactive)
28 | O=C(Nc1ccc(N2CCNCC2)cn1)c1[nH]ncc1Nc1ncnc2sc3c(c12)CCC3 | -37.9% (active)
29 | COc1ccc(-c2nc3ccccn3c2-c2nc3ccc(Cl)cc3[nH]2)cc1 | 77.7% (inactive)
30 | COc1cc(NC(=O)CSc2nc3ccc(C)cc3c(=O)n2-c2ccccc2)cc(OC)c1OC | 69.8% (inactive)
31 | CO[C@H]1CC(O[C@@H]2/C(C)=C/C[C@@H]3C[C@@H](C[C@]4(CC[C@H](C)[C@@H](C5CCCCC5)O4)O3)OC(=O)[C@@H]3C=C(C)/C(=N/O)[C@H]4OC/C(=C\C=C\[C@@H]2C)[C@]43O)O[C@@H](C)C1O (stereo not given in full) | -87% (active)
32 | Cc1ccc(C(=O)CSc2nc(-c3ccc(Br)cc3)c(C#N)c(=O)[nH]2)cc1 | 92.2% (inactive)
33 | O=C1Nc2cc(-c3cccc(O)c3)ccc2/C1=C/c1ccc[nH]1 | 7.4% (active)
34 | CC(=O)CCC(=O)OCc1cc(=O)c(O)co1 | 101% (inactive)
35 | O=C(CSc1nc2ccccc2c(=O)n1-c1ccc(Cl)cc1)N/N=C/c1ccc(Oc2ccc(Cl)cc2)cc1 | -18.6% (active)
36 | CCOC(=O)c1c2c(c(C)n1Cc1ccc(OC)cc1)-c1oncc1CC2 | 97.8% (inactive)
37 | Clc1ccc2c(NC3CCC(N4CCOCC4)CC3)ccnc2c1 (stereo not given) | 9.58% (active)
38 | CCSc1ccc([C@@H]2[C@@H](O)C(=O)N2c2cc(OC)c(OC)c(OC)c2)cc1 | 40.2% (inactive)
39 | C[C@@H](CO)[C@@H]1CCC=C2CC[C@]3(C)[C@H](CC[C@@H]4[C@@]5(C)CCCNC(C)(C)[C@@H]5CC[C@]43C)[C@H]21 | -15.2% (active)
40 | CCOC(=O)c1ccc(NC(=O)N2CC(C)OC(C)C2)cc1 (stereo not given) | 91.7% (inactive)
